Compounds with a hit are over-represented: about 0.97% of the library has one in this group of screens.
AGP1-GFP MLPCN = yeast TOR pathway AGP1-GFP modulation; S. cerevisiae AGP1-GFP multiplex flow cytometry, 3 h; GFP as percent of DMSO wells; GFP response vs DMSO, % at 10 µM; hit rate 0.02% among 320,000;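 active = GFP response relative to DMSO above a set limit, near screen average plus 3 SD, cut at about 150% in these data; inconclusive = fewer than 70 cells counted for the yeast strain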;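 note: median GFP channel fluorescence of the gated AGP1 strain per well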
CIT2 TOR yeast = yeast TOR pathway CIT2-GFP modulation. S. cerevisiae CIT2-GFP strain, flow cytometry, 3 h; 100 means same as DMSO wells. GFP response vs DMSO, % at 10 µM. hit rate 0.065% among 320,000;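 active = GFP response relative to DMSO above a set limit, near the screen mean plus 3 SD, cut at about 150% in these data; inconclusive = Fewer than 70 cells measured for a yeast strain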;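 note: ratio of well median GFP fluorescence to mean of DMSO wells on the plate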
RPL19A-GFP yeast = yeast TOR pathway RPL19A-GFP modulation; percent response vs DMSO, % at 10 µM; S. cerevisiae RPL19A-GFP strain, flow cytometry, 3 h; active compounds read low; hit rate 0.3% among 330,000;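 active = percent response vs DMSO below 50%; inconclusive = fewer than 70 events counted for the yeast strain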;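 note: median channel GFP fluorescence of the barcoded RPL19A-GFP strain; ratio of sample median GFP to plate DMSO average so 100% = DMSO; lower means less RPL19A-GFP as with rapamycin TOR inhibition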
LAP4 TOR yeast = alters LAP4-GFP fluorescence in TOR pathway yeast screen. hit rate 0.34% among 320,000. S. cerevisiae LAP4-GFP multiplex, flow cytometry GFP, 3 h; median GFP as percent of DMSO wells. AID 2023. GFP response vs DMSO, % at 10 µM;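 active = GFP response vs DMSO above a set limit, about the screen mean plus 3 SD, cut at about 150% in these data; inconclusive = under 70 cell events counted for the yeast strain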
GASC-1 inh = human JMJD2C demethylase inhibition; Q9H3R0; GST-JMJD2C(1-420) H3K9me3 demethylation, DELFIA europium; inhibition, % at 2.35 µM; hit rate 0.069% among 330,000; AID 2099;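 active = more than half of a compound's replicate wells show inhibition beyond 50%, single wells judged on their own value; inconclusive = some, but no more than half, of replicates pass 50% inhibition; inactive = no replicate passes 50% inhibition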;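 note: signal counts dimethyl H3K9 product captured on neutravidin plate; 0% = median of DMSO wells and 100% = 0.3 times that DMSO median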
Target sequence (Q9H3R0 1-420 limits assumed): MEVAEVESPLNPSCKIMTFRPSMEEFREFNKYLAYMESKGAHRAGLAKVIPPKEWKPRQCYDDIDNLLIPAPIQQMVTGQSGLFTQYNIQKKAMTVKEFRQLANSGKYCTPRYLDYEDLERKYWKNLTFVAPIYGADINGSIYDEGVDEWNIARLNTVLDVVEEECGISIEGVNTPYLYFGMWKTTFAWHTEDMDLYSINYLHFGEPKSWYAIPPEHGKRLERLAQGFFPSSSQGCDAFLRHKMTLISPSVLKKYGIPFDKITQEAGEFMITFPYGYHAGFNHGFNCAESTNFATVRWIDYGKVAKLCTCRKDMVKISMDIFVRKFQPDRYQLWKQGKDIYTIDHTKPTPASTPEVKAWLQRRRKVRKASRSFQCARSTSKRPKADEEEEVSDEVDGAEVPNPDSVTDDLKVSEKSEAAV
MEP2 TOR yeast = modulators of TOR pathway MEP2-GFP in S. cerevisiae; hit rate 0.51% among 330,000; S. cerevisiae MEP2-GFP strain, flow cytometry GFP, 3 h; 100% = DMSO control level; GFP response vs DMSO, % at 10 µM; AID 2016;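 active = GFP response versus DMSO above a set limit, roughly screen mean plus 3 SD, cut at about 180% in these data; inconclusive = fewer than 70 cells counted for a yeast strain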;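 note: median GFP fluorescence of the barcode-gated MEP2-GFP cells per well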
* marks the source's active call; other numbers are inactive results; ? = inconclusive; / = no result given; + = active, no number; [ ] = dose if it differs, or a comment.

SMILES	AGP1-GFP MLPCN	CIT2 TOR yeast	RPL19A-GFP yeast	LAP4 TOR yeast	GASC-1 inh	MEP2 TOR yeast
Cc1cccc(N2CCN(C(=O)c3ccc4c(c3)NC(=O)C(CSCc3cccc(F)c3)N4)CC2C)c1 (centres undefined)	?	?	20*[may fluoresce violet]	?	-2	188*[may fluoresce violet]
O=C(N/N=C/c1ccc(Br)s1)c1ccco1	107	98	98	119	-1	96
NC(=O)NC(=O)CSc1nnc(-c2ccco2)n1Cc1ccccc1	103	108	104	96	50*	98
CCCCOC(=O)Nc1cc(C)c(Cl)cc1OC	101	93	99	101	-1	107
O=C(O)c1cccc(S(=O)(=O)Nc2cccc3ccccc23)c1	106	113	108	100	-9	110
COc1ccc(NC(C)=[N+](C)CCNS(=O)(=O)c2ccc(Cl)cc2)cc1Cl	116	135	99	107	-4	112
Cc1cc(S(=O)(=O)c2ccc([N+](=O)[O-])cn2)ccc1Br	87	91	81	147	-31	85
O=C(O)C1(c2ccccc2)CCN(S(=O)(=O)c2cccc(Cl)c2)CC1	?	?	33*[may fluoresce violet]	57	-5	194*[may fluoresce violet]
COc1ccccc1CNC(=O)c1cc(-c2ccccc2)nn1CC1CC(c2cccnc2)=NO1 (centres undefined)	87	103	101	119	57*	93
O=S(=O)(c1ccc(NC(=S)N/N=C/c2ccc(O)c(O)c2)cc1)N1CCOCC1	102	91	98	101	-7	100
Cc1nnc(NC(=O)c2oc3ccccc3c2C)s1	89	92	90	102	-4	92
Cc1ccc(NC(=O)CNC2CCCCC2)cc1Cl	104	109	101	106	3	107
COc1ccc(Cl)cc1S(=O)(=O)NC(C)C(=O)NCc1ccc2c(c1)OCO2 (centres undefined)	93	111	103	95	9	106
Cc1ccc(C(=O)N/C(=C\c2ccc(Cl)cc2)C(=O)NCCN2CCOCC2)cc1	?	?	53	80	3	361*[may fluoresce violet]
COC(=O)c1ccc(S(=O)(=O)N2CCCC2)o1	106	101	100	98	0	102
C[C@@H](NC(=O)Cn1cnc2c(OCc3ccccc3)ncnc21)c1cccc2ccccc12	96	88	92	87	59*	88
O=S(=O)(Nc1nc2ccccc2nc1Cl)c1ccc2ccccc2c1	87	88	105	122	3	185*
CCC(C)[C@H](NC(=O)N1CC(=O)Nc2ccccc21)C(=O)N[C@@H](C(=O)O)c1ccccc1 (some centres undefined)	?	?	25*[may fluoresce violet]	77	6	145
Cc1ccc(OCCNC(=O)Cc2ccc(S(=O)(=O)N3CCOCC3)s2)cc1	98	96	95	90	-41	94
O=C(NC(Cc1ccccc1)C(=O)O)C1CCN(S(=O)(=O)c2ccccc2C(F)(F)F)CC1 (centres undefined)	98	92	99	90	-11	84
CCn1c(SCC(=O)N2CCOCC2)nc2oc3c(Cl)cc(Cl)cc3c(=O)c2c1=O	19	?	62	102	-3	186*[may fluoresce violet]
CCC(C)NCCCOc1cc(Cl)ccc1Cl (centres undefined)	/	?	42*[may fluoresce violet]	124	5	609*[may fluoresce violet]
N=c1c(C(=O)NCc2ccco2)cc2c(=O)n3ccccc3nc2n1CC1CCCO1 (centres undefined)	?	?	27*[may fluoresce violet]	84	15	266*[may fluoresce violet]
O=C(NCc1ccccc1)C(c1ccncc1)N(C(=O)c1csnn1)c1cccc(F)c1 (centres undefined)	105	106	103	107	-10	108
CC(C)Cn1c(N)c(C(=O)COC(=O)COc2cccc(C(F)(F)F)c2)c(=O)n(C)c1=O	90	94	112	79	3	110
SMILES	AGP1-GFP MLPCN	CIT2 TOR yeast	RPL19A-GFP yeast	LAP4 TOR yeast	GASC-1 inh	MEP2 TOR yeast
Cn1ccnc1SCC(=O)c1ccc2ccccc2c1	25	?	49*[may fluoresce violet]	144	4	103
Cc1c(Br)cc(C(=O)O)c(C)c1C	104	82	102	166*	-11	108
COCCOCC(O)CN1CCN(c2ccccc2)CC1 (centres undefined)	99	91	42*[may fluoresce violet]	70	3	92
COc1ccc(/C=N/Nc2nnc(C)n2N)cc1OC(C)=O	115	109	103	125	9	192*
CC(=O)N1CCc2cc(S(=O)(=O)CCC(=O)NCCc3ccccc3)ccc21	?	?	28*[may fluoresce violet]	79	2	121
Cc1ccc(-n2c(C)cc(/C=N/NC(=O)Cn3c4ccccc4c(=O)c4ccccc43)c2C)cc1	20	?	37*[may fluoresce violet]	78	0	244*[may fluoresce violet]
Cc1ccc(S(=O)(=O)N(CC(=O)NCc2ccncc2)Cc2ccccc2F)cc1	76	97	74	97	-9	483*
CC(C)c1ccc(C2C3CSCC=C3C(C#N)=C(N)C2(C#N)C#N)cc1 (centres undefined)	103	98	96	170*	2	98
COC(=O)c1sccc1NC(=O)c1ccc(C(C)C)cc1	106	108	107	99	-14	105
C=CCOc1ccc(C2OC34CCCCC3C(C#N)(C#N)C2(C#N)C(=N)O4)cc1 (centres undefined)	/	?	35*[may fluoresce violet]	120	11	568*[may fluoresce violet]
Cn1c(=O)c2c(nc(SCCN3CCCCC3)n2Cc2ccccc2)n(C)c1=O	?	?	23*[may fluoresce violet]	114	-1	280*[may fluoresce violet]
O=C(CCCC(=O)OCC1CCCO1)OCC1CCCO1 (centres undefined)	/	?	53	100	9	281*[may fluoresce violet]
CCOC(=O)/C=C1\SCC(=O)N1Cc1ccc(Br)cc1	92	/	96	88	-8	97
O=c1oc2cc(Oc3ccc(C(F)(F)F)cc3[N+](=O)[O-])ccc2c2c1CCC2	100	104	103	91	0	96
CCOC(=O)c1[nH]c(C=O)c(C(=O)OCC)c1C	68	82	?	?	/	77
CC(C)(C)N1C(=O)c2ccccc2NC(=O)N1Cc1ccccc1	103	/	104	91	-2	96
O=C(CSc1ccc(Cl)cc1)N1CCN(c2ccc([N+](=O)[O-])cc2Cl)CC1	100	96	102	107	-29	98
COc1ccc(Nc2cccc3ccccc23)cc1	83	85	98	106	-4	90
O=C(O)C1CCCCC1C(=O)Nc1ccc(F)cc1F (centres undefined)	?	?	15*[may fluoresce violet]	?	1	?
Cc1ccc(OCC(=O)OCC(=O)NC2CCCC2)cc1C	96	96	96	98	16	97

Source: PubChem BioAssay
